The values that follow come from PubChem BioAssay.

Experiment [1] deals with XIP peptide (Xip251-270) binding. In words: XIP fragment 251-270 binding compounds – biochemical, small-molecule microarray, fluorescence 635/667 nm, 0.1 µg/mL protein, primary screen (AID 1182). To be noted: fluorescent protein binding, 635 nm, higher = more signal, called active from +8 up or from −8 down.
Experiment [2] has as its system XIP peptide (Xip251-270). Put plainly: compounds binding XIP fragment 251-270 – biochemical, small-molecule microarray, fluorescence 635/667 nm, 0.5 µg/mL protein, primary screen (AID 1183). Conditions: fluorescence 635 nm, higher = more signal.
Experiment [3] can be described thus: blood-stage malaria parasite viability loss – strain 3D7, DAPI fluorescence, 100 nL, primary screen (AID 1184).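 Also: parasites grown inside human red blood cells in medium with human serum.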 To be noted: P. falciparum 3D7 growth, 3 d, higher = more signal.
Experiment [4] addresses Homeobox protein Hox-A13 (Mus musculus) (UniProt Q62424). Put plainly: disruptors of Hoxa13 oligonucleotide interaction – biochemical, fluorescence polarization, labeled oligonucleotide, primary screen (AID 1185). To be noted: Hoxa13:DNA binding, 15 min, higher = more signal, called active from +8 up or from −8 down.
Experiment [5] can be described thus: blockers of DNA damage checkpoint Chk1 activation – imaging, HeLa, hydroxyurea, phospho-Chk1 antibody, percent positive cells, primary screen (AID 1186). Conditions: hydroxyurea-induced phospho-Chk1 immunofluorescence imaging, higher = more signal.
Experiment [6] is described as follows: blockers of DNA damage checkpoint Chk1 activation – imaging, HeLa, hydroxyurea, phospho-Chk1 nuclear intensity, primary screen (AID 1187). To be noted: hydroxyurea-induced phospho-Chk1 immunofluorescence imaging, higher = more signal.

Calls of active or inactive are those of the source. Unless noted, no rule for the calls is given here.

Sequence of Homeobox protein Hox-A13 (Mus musculus) (Q62424 whole entry, looked up): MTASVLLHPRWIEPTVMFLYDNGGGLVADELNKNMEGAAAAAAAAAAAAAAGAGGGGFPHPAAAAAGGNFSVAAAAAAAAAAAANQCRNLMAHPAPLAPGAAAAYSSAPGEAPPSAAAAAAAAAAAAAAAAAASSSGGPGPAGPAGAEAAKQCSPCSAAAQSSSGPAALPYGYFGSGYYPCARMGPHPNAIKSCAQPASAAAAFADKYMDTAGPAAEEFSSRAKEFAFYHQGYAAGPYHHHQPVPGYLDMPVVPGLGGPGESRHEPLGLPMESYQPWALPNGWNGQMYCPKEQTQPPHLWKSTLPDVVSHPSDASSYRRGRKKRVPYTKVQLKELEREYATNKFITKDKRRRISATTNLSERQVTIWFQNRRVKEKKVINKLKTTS

`CC(C)NC(=O)[C@@]1(c2ccc([N+](=O)[O-])cc2)CC(=O)N(C(C)C)[C@@H]1c1ccc(CO)cc1`: the composite z-score in experiment [1] is 0.508 (inactive); in experiment [2] it was 0.316. For the same compound, the z-score in experiment [3] is 0.468; in experiment [4], -2 (inactive); in experiment [5], -0.403 (inactive); in experiment [6] it was -0.102 (inactive).
`O=[N+]([O-])c1ccc(C[n+]2ccc(CCCO)cc2)o1`: the composite z-score in experiment [1] was 0.46 (inactive); in experiment [2], 0.968. For the same compound, the z-score is -1.28 in experiment [3], -2.88 (inactive) in experiment [4], -0.0644 (inactive) in experiment [5] and 0.492 (inactive) in experiment [6].
`CCCC[C@H]1C[C@@H]1[C@@H]1N(P(=O)(c2ccccc2)c2ccccc2)[C@](CO)(c2ccccc2)CC12CC2`: the composite z-score in experiment [1] was -0.131 (inactive); in experiment [2], 0.518. The z-score in experiment [3] was 0.791; in experiment [4], -2.7 (inactive); in experiment [5], 0.335 (inactive); in experiment [6], 0.514 (inactive).
Take `COC(=O)[C@@]1(Cc2ccc(OC)cc2)[C@H]2c3cc(C(=O)N4CCCC4)n(CCN4CCOCC4)c3C[C@H]2CN1C(=O)c1ccccc1`: the composite z-score in experiment [1] is 1.11 (inactive); in experiment [2], 0.0956. In addition, the z-score in experiment [3] is -1.17; in experiment [4], -5.18 (inactive); in experiment [5], 0.778 (inactive); in experiment [6], 0.485 (inactive).
As to `C[N+](C)(C)CCCC[C@@H]1NC(=O)[C@H]2C[C@@H](C(=O)O)[C@@H](c3cccc(OCCO)c3)N2C1=O`, the composite z-score in experiment [1] was 3.68 (inactive); in experiment [2] it was 0.809. The z-score in experiment [3] was -0.255; in experiment [4], -0.304 (inactive); in experiment [5], 0.336 (inactive); in experiment [6], 0.213 (inactive).
On to `CC(=O)NCCCC[C@@H]1NC(=O)[C@@H]2C[C@H](C(=O)NCCCCCC[N+](C)(C)C)[C@H](c3cccc(OCCO)c3)N2C1=O`, for which the composite z-score in experiment [1] is 1.52 (inactive); in experiment [2], 0.345. Besides, the z-score is 0.129 in experiment [3], -4.94 (inactive) in experiment [4], -0.502 (inactive) in experiment [5] and -0.0493 (inactive) in experiment [6].
In the case of `CCN(CC)c1ccc(N2CC=CC34O[C@@H]5C=CCCOC(=O)C5[C@H]3C(=O)N(CCCO)[C@@H]4C2=O)cc1` (some centres not stated), the composite z-score in experiment [1] is -0.658 (inactive); in experiment [2] it was -0.588. The z-score is -1.49 in experiment [3], -3.95 (inactive) in experiment [4], -0.28 (inactive) in experiment [5] and -0.816 (inactive) in experiment [6].
As to `O=C(NCCN1CCOCC1)[C@@H]1c2ccccc2C(=O)N(Cc2cc(F)cc(C(F)(F)F)c2)[C@H]1c1ccc(CO)cc1`, the composite z-score in experiment [1] was 0.376 (inactive); in experiment [2] it was 0.372. Moreover, the z-score in experiment [3] is 0.0111; in experiment [4] it was -4.42 (inactive); in experiment [5] it was -0.189 (inactive); in experiment [6], -0.151 (inactive).
`O=C1c2ccccc2[C@@]2(Cc3ccccc3N(Cc3ccccc3)C2=O)[C@H](c2ccc(CO)cc2)N1Cc1ccccc1C(F)(F)F`: the figures for the composite z-score in experiment [1] and in experiment [2] were 3.2 (inactive) and 0.878, respectively. Also, the z-score in experiment [3] is -0.275; in experiment [4], -2.79 (inactive); in experiment [5], -0.21 (inactive); in experiment [6], -0.154 (inactive).
`COCCCNC(=O)[C@@]1(Cc2ccccc2I)c2ccccc2C(=O)N(Cc2ccccc2)[C@H]1c1ccc(CO)cc1`: the results for the composite z-score in experiment [1] and in experiment [2] were 0.433 (inactive) and 0.736, respectively. The z-score is -1.04 in experiment [3], -4.39 (inactive) in experiment [4], -0.0143 (inactive) in experiment [5] and 0.371 (inactive) in experiment [6].
Regarding `Cc1ccc(C(C)CC(O)C2C=CC3C(=O)NC(=O)C3N2Nc2ccccn2)o1` (configuration not stated), the composite z-score was 0.673 (inactive) in experiment [1] and 0.881 in experiment [2]. Besides, the z-score in experiment [3] is 0.281; in experiment [4], -2.14 (inactive); in experiment [5], 0.333 (inactive); in experiment [6] it was 0.0304 (inactive).
As to `COc1c(C)cc(-c2cc3c(c(-c4ccccc4)n2)[Si](C(C)C)(C(C)C)O[C@H]3c2ccccc2)cc1C`, the composite z-score is 0.648 (inactive) in experiment [1] and -0.029 in experiment [2]. Further, the z-score is -2.88 in experiment [3], -0.742 (inactive) in experiment [4], -0.59 (inactive) in experiment [5] and -0.492 (inactive) in experiment [6].
Take `O=C1OCCC/C=C\[C@H]2OC34C=CCN(Cn5nnc6ccccc65)C(=O)[C@H]3N(CCCO)C(=O)[C@@H]4C12` (some centres not stated): the composite z-score in experiment [1] is -0.021 (inactive); in experiment [2], 0.652. The z-score is -0.0008 in experiment [3], -4.13 (inactive) in experiment [4], 0.472 (inactive) in experiment [5] and -0.103 (inactive) in experiment [6].
Turning to `O=C1OCC=C[C@H]2OC34C=CCN(CCN5CCOCC5)C(=O)[C@H]3N(CCCCCCO)C(=O)[C@@H]4[C@@H]12` (some centres not stated), the composite z-score is 0.304 (inactive) in experiment [1] and -0.291 in experiment [2]. Besides, the z-score is -0.448 in experiment [3], -7.09 (inactive) in experiment [4], -1.52 (inactive) in experiment [5] and -1.21 (inactive) in experiment [6].
`COC(=O)[C@@]1(Cc2ccc(OC)cc2)[C@H]2c3cc(C(=O)N4CCCC4)n(C[C@H](O)CO)c3C[C@H]2CN1C(=O)c1ccccc1`: the results for the composite z-score in experiment [1] and in experiment [2] were 0.883 (inactive) and -0.197, respectively. Further, the z-score is -1.17 in experiment [3], -5.13 (inactive) in experiment [4], 0.0578 (inactive) in experiment [5] and -0.0868 (inactive) in experiment [6].
Turning to `CC(c1ccccc1)C(O)C1C=CC2C(=O)N(Cc3ccccc3)C(=O)C2N1n1cnnc1` (configuration not stated), the values for the composite z-score in experiment [1] and in experiment [2] were -0.429 (inactive) and 0.908, respectively. Also, the z-score in experiment [3] is -0.864; in experiment [4], -1.93 (inactive); in experiment [5], 0.106 (inactive); in experiment [6], -0.634 (inactive).
As to `COc1ccc(CCNC(=O)[C@@]2(C)c3ccccc3C(=O)N(Cc3ccccc3)[C@H]2c2ccc(CO)cc2)cc1`, the composite z-score in experiment [1] was 1.12 (inactive); in experiment [2] it was 0.859. The z-score in experiment [3] is -1.93; in experiment [4], -4.95 (inactive); in experiment [5], -0.281 (inactive); in experiment [6], -0.173 (inactive).
In the case of `COCCOC(=O)N1C(=O)[C@@]2(c3ccccc31)[C@H](C(=O)N1CCCCCCC1)[C@H]1C(=O)O[C@H](c3ccccc3)[C@H](c3ccccc3)N1[C@@H]2c1ccccc1OCCO`, the composite z-score is 2.16 (inactive) in experiment [1] and 0.83 in experiment [2]. Also, the z-score in experiment [3] was -2.1; in experiment [4] it was 3.39 (inactive); in experiment [5] it was -0.26 (inactive); in experiment [6] it was -0.299 (inactive).
Turning to `C=C(C(=O)CC[C@@H](OC(=O)c1cccnc1)c1ccc(CO)o1)C(C)C`, the composite z-score in experiment [1] was -0.239 (inactive); in experiment [2], 0.249. For the same compound, the z-score was -0.188 in experiment [3], -4.55 (inactive) in experiment [4], 0.647 (inactive) in experiment [5] and 0.501 (inactive) in experiment [6].
For `O=C1O[C@@H](c2ccccc2)[C@@H](c2ccccc2)N2[C@@H](c3ccc(O)cc3)[C@]3(C(=O)Nc4ccc(C#CCCO)cc43)[C@@H](C(=O)O)[C@H]12`, the composite z-score in experiment [1] is 0.665 (inactive); in experiment [2] it was 0.785. In addition, the z-score in experiment [3] is -0.63; in experiment [4], -4.56 (inactive); in experiment [5], 0.0686 (inactive); in experiment [6] it was 0.632 (inactive).
Consider `C=CCC(OC(C)=O)[C@@H]1[C@@H](N(Cc2ccc(-c3cccc(C(F)(F)F)c3)o2)C(=O)Cc2ccc(OC)cc2)c2cc(OCCCO)ccc2N1C(=O)Cc1ccc(OC)cc1` (some centres not stated), for which the composite z-score in experiment [1] was -0.343 (inactive); in experiment [2], 0.278. Also, the z-score in experiment [3] was -2.23; in experiment [4], -3.42 (inactive); in experiment [5], -0.186 (inactive); in experiment [6], -0.0407 (inactive).
In the case of `CCN(CC)c1ccc(N2CC=CC34O[C@@H]5/C=C\CCCOC(=O)C5[C@H]3C(=O)N(CCCO)[C@@H]4C2=O)cc1` (some centres not stated), the composite z-score is 0.828 (inactive) in experiment [1] and 0.828 in experiment [2]. Further, the z-score in experiment [3] is 0.404; in experiment [4] it was -6.09 (inactive); in experiment [5] it was -0.343 (inactive); in experiment [6], 0.121 (inactive).
